Screening results (PubChem BioAssay)
Cruzain inh Det = blocks cruzain activity in presence of Triton detergent. P25779. purified cruzain, Z-FR-AMC fluorescence, 0.01% Triton. Potency, µM, without a hit: max response, negative = inhibition, most hits filed as inhibitors. hit rate 0.43% among 200,000;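 note: plate controls were neutral wells for no effect and buffer without enzyme for full effect; nearly all actives have a fitted effect of over 40% in size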
Target sequence (P25779 123-467 limits assumed): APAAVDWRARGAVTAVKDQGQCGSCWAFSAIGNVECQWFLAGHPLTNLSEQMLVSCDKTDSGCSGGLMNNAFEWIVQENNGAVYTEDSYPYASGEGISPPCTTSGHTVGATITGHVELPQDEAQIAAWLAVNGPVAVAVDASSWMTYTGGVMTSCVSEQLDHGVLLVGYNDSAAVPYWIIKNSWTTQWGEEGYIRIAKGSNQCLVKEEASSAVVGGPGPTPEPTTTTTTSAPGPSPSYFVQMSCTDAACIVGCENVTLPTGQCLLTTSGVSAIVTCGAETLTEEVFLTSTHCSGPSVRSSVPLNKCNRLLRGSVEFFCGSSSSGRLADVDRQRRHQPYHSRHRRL
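Steps: dispense cruzain (1.5 nM final) in acetate buffer pH 5.5 with DTT and 0.01% Triton X-100; pin-transfer compounds; incubate 15 min RT; add Z-FR-AMC (2 uM final); read fluorescence every 30 s, using the 60 s intensity change.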
NS1 inh = inhibitors of influenza NS1 protein function | hit rate 0.4% among 270,000 | AID 2326 | Potency, µM (doses to about 46.1 µM), without a hit: at the highest dose activity, positive = more growth; calls by dose curve; note: actives are rising curves; nearly all actives have a fitted effect of over 50% in size
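S. cerevisiae expressing influenza A NS1, grown in glucose, washed, then diluted 1:100 into pH 6.0 -URA galactose medium with 23 nl compound. Growth recovery read as OD600; NS1-free strain serves as control.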
Cruzain noTriton = inhibitors of Trypanosoma cruzi cruzain without detergent; purified cruzain, Z-FR-AMC fluorescence, no detergent; hit rate 2.3% among 200,000; P25779; Potency, µM, for inactives: max response, negative = inhibition, usual class: inhibitors;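 note: plate controls were enzyme without inhibitor for no effect and buffer without enzyme for full effect; nearly all actives have a fitted effect of over 40% in size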
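Detergent-free condition (0.00005% Triton X-100) in acetate buffer pH 5.5 with DTT. 1.5 nM enzyme and compound were pre-mixed 15 min, then 2 uM Z-FR-AMC substrate added; reaction progress from fluorescence change between first and third reads (60 s).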
* marks the source's active call; other numbers are inactive results; ? = inconclusive; . = not tested or not shown. Many of the other results were omitted from the sample, so hits are more common in it than they were. Unless noted, calls come from the whole dose curve; as a rule, active = well fitted curve in the direction sought with a large enough effect; inconclusive = small, poorly fitted or top-dose-only effect, or another doubt; inactive = no such curve, though single readings can be large; an effect the other way counts as inactive or inconclusive. Potency is the fitted concentration of half-maximal effect.

SMILES	Cruzain inh Det	NS1 inh	Cruzain noTriton
Cc1cc(C)cc(NC(=O)CCCn2nc(C)c3c(C)n(-c4ccccc4)nc3c2=O)c1	-1%	2%	1%
Cc1cc(C)cc(NC(=S)N=Nc2c(O)n(C)c3ccc(S(=O)(=O)N4CCOCC4)cc23)c1	-3%	12%	1%
CC(C)c1ccc(NS(=O)(=O)c2ccc3[nH]cc(C(=O)NCCc4ccccc4)c(=O)c3c2)cc1	1%	.	7%
CCOc1cc(C2NC(=O)c3ccccc3O2)ccc1OC (stereo not given)	.	2%	.
CCn1cc(CN2CCc3c([nH]c4ccccc34)C2c2cccc(OC)c2)c(C)n1 (stereo not given)	.	-4%	.
COc1cccc(NS(=O)(=O)c2ccc3[nH]cc(C(=O)NC4CC4)c(=O)c3c2)c1	-10%	8%	-5%
O=C(CC1CCCCC1)OCn1nnc2ccccc2c1=O	-5%	-34%	-3%
CCC1CCCN1Cn1cnc2c([nH]c3ccc(Cl)cc32)c1=O (stereo not given)	-7%	0%	-9%
COc1ccc(/C=N/Nc2nnc(-c3ccccc3)c(=O)[nH]2)cc1	0%	-10%	-17%
COc1ccccc1Nc1sc(C(=O)c2ccc3c(c2)OCO3)c(N)c1S(=O)(=O)c1ccccc1	-3%	.	7.9µM*
Cc1cc(N2C(=O)C(O)=C(C(=O)c3cc4ccccc4o3)C2c2cccs2)no1 (stereo not given)	.	-1%	.
COc1cccc(/C=C/c2nc(C#N)c(N3CCC(C(N)=O)CC3)o2)c1	28µM*	.	?
COc1ccc(NC(=O)CCc2nnc3n(C)c(=O)c4sccc4n23)cc1Cl	2%	.	6%
Cc1cc(C)c(OCC(=O)N/N=C/c2ccc3c(c2)OCO3)c(C)c1	0%	-13%	20µM*
COc1ccc(-c2csc(N3C(=O)C4C5c6ccccc6C(c6ccccc65)C4C3=O)n2)cc1 (stereo not given)	0%	-5%	16µM*
CCOc1cc(/C=N\NC(=O)Cn2nc([N+](=O)[O-])cc2C)ccc1OCc1cccc2ccccc12	-1%	22%	13µM*
CCOC(=O)N1CCN(S(=O)(=O)N2CCCC(C(=O)NCc3ccc(OC)cc3OC)C2)CC1 (stereo not given)	0%	-3%	23%
CC1=Nc2cc(C(=O)NCCc3ccc(Cl)cc3)ccc2Sc2c(C)ccc(C)c21	-1%	.	25µM*
O=C(NCCc1ccccc1)c1oc2ccccc2c1COc1ccccc1	-2%	-16%	-3%
Cc1[nH]c2ccc(OC(F)(F)F)cc2c1CCN1C(=O)c2ccc(C(=O)O)cc2C1=O	.	-35%	.
Cc1ccc2c(c1)c1nnc(SCC(=O)N3CCN(c4ccc(F)cc4)CC3)nc1n2CC(=O)O	28µM*	22%	7%
Cc1ccc(SCc2nnc(NC(=O)c3ccccc3)s2)cc1	7%	-7%	10µM*
Cc1ccc(-c2nc3c4ccccc4n(CC(=O)N4CCN(c5ccc(F)cc5)CC4)c(=O)n3n2)cc1	1%	.	4%
O=C(C1CCC1)N1CCc2cc(S(=O)(=O)NC3CCCc4ccccc43)ccc21 (stereo not given)	-2%	6%	-3%
Cc1[nH]c2ccc(C(=O)N3CCN(c4ccc(F)cc4)CC3)cc2c1C	.	-43%	.
SMILES	Cruzain inh Det	NS1 inh	Cruzain noTriton
O=S(=O)(c1ccccc1)N1CCC[C@@]2(CCN(c3ncccn3)C2)C1	0%	.	1%
CCOc1ccc(/C(O)=C2/C(=O)C(=O)N(c3cc(C)on3)C2c2ccc(C(=O)OC)cc2)cc1 (stereo not given)	-6%	6%	?
COc1ccc(OCc2cc(C(=O)N3C[C@@H](C)O[C@@H](C)C3)no2)c(Cl)c1	.	-1%	.
COc1cccc(NC(=O)CCCCCn2nnc3ccccc3c2=O)c1	.	-6%	.
Cc1cccc(NC(=O)CNc2cc(C)ccc2C)c1	-5%	-2%	20µM*
CCS(=O)(=O)N1CCCC(C(=O)NCCc2ccc(C)cc2)C1 (stereo not given)	0%	2%	-2%
COc1cc(CNc2cccc(F)c2)cc(Br)c1O	-5%	3%	25µM*
CCCCCCNc1nc(NCc2ccco2)nc(OCC)n1	-5%	-97%	-1%
Cc1[nH]c2ccccc2c1/C=N/Nc1ccc([N+](=O)[O-])cc1	-1%	5%	25µM*
Cc1cc(Cl)c(S(=O)(=O)NC2CCCCC2)cc1OCC(=O)Nc1nncs1	-7%	-46%	-12%
COc1ccc(C(=O)N2CCN=C2SCc2cccnc2)c(OC)c1	0%	6%	5%
O=C1C2C3C=CC(C4CC34)C2C(=O)N1/N=C/c1ccc(-c2cccc([N+](=O)[O-])c2)o1 (stereo not given)	-8%	-12%	25µM*
CCc1ccc(NC(=O)Cn2nc3c4ccccc4n(Cc4ccccc4)cc-3c2=O)cc1	0%	.	-6%
CCN(CC)C(=O)CSc1nnc([C@@H](N)Cc2ccccc2)o1	25µM*	?	25µM*
Cc1ccc(CN2CCSc3ccc(C(=O)Nc4cc(C)cc(C)c4)cc32)cc1	-19%	.	10µM*
Cc1ccc(OCCn2cc(C(=O)C3CCCCC3)c3ccccc32)cc1	-7%	.	-24%
CC(/C=C1\SC(=S)N(CC(=O)N2CCN(c3ccccc3)CC2)C1=O)=C\c1ccccc1	-6%	-6%	10µM*
CCC(=O)Nc1c(C(=O)N2CCCCCC2)cnn1-c1ccc(C)c(C)c1	2%	-22%	-9%
Cn1c(=NC(=O)c2ccc(S(=O)(=O)N3CCCc4ccccc43)cc2)sc2cc(S(C)(=O)=O)ccc21	-6%	12%	-11%
CC(C)(C)c1ccc(-c2csc(NC(=O)CN3C(=O)NC4(CCCCC4)C3=O)n2)cc1	2%	2%	7.9µM*
Cn1nnnc1Sc1ncnc2scc(-c3ccccc3)c12	3%	-8%	16µM*
COc1ccc(N2CCN(c3c4c(nc5nncn35)CCC4)CC2)cc1	0%	.	-6%
COc1ccc(CN(C(=O)/C=C/c2ccccc2Cl)C2CCS(=O)(=O)C2)cc1 (stereo not given)	.	20%	.
CCN(CC)S(=O)(=O)c1ccc2c(c1)c(C(=O)O)cn2C	1%	2%	1%
O=C(Nc1nnc(COc2ccc(Cl)cc2)s1)c1ccco1	.	-3%	.
SMILES	Cruzain inh Det	NS1 inh	Cruzain noTriton
CN(CCCNC(=O)C1CCC(CNS(=O)(=O)c2ccccc2)CC1)Cc1ccccc1 (stereo not given)	.	-12%	.
O=C(CN(Cc1ccccc1)S(=O)(=O)c1ccc2c(c1)OCCO2)N/N=C/c1ccc(F)cc1	-7%	24%	-4%
CCOc1ccc2nc(Cl)c(C3CC(c4ccc(OC)cc4)=NN3S(C)(=O)=O)cc2c1 (stereo not given)	7%	.	6%
O=C1/C(=C/c2ccco2)Oc2c1ccc(O)c2CN1CCCCC1	-21%	14%	-12%
O=C(COC(=O)c1ccc(Cl)c(S(=O)(=O)N2CCc3ccccc3C2)c1)Nc1ncc(Cl)cc1Cl	0%	29%	20µM*
COc1cccc(NC(=O)c2cccs2)c1	4%	-99%	9%
O=C1C2=C(Nc3ccccc3SC2c2ccc(Cl)c(Cl)c2)c2ccccc21 (stereo not given)	-2%	.	10µM*
O=S(=O)(c1ccc(F)cc1)c1nc(-c2ccco2)oc1Nc1ccc(F)cc1	-7%	-7%	?
Cc1cc2cc(CNC(=S)Nc3ccc(OC(F)F)cc3)ccc2[nH]1	-8%	?	-10%
Cc1ccc(S(=O)(=O)N/N=C/c2ccc(OCC(=O)Nc3ccccc3Cl)cc2)cc1	0%	4%	25µM*
CCCCCCC(=O)N(O)C1CC(=O)N(c2ccc(F)cc2)C1=O (stereo not given)	.	-84%	.
Cc1nc2nc(-c3ccccc3)cc(=O)n2[nH]1	1%	-11%	-3%
Cc1ccc2cccc(NC(=O)COc3cc(C)c(Cl)c(C)c3)c2n1	1%	.	-12%
Cn1c(C(=O)N/N=C/c2ccccc2)cc2ccccc21	.	-15%	.
Cc1ccccc1C(=O)Nc1ccc2nc(SCC(=O)N3CCc4ccccc43)sc2c1	-1%	.	10µM*
CCCC(c1nnnn1CS(=O)(=O)c1ccc(C)cc1)N1CCC(C(N)=O)CC1 (stereo not given)	.	4%	.
COc1ccc(OC)c(S(=O)(=O)N2CCCC(C(=O)NCc3ccco3)C2)c1 (stereo not given)	.	8%	.
